Screens deposited in PubChem by National Center for Advancing Translational Sciences (NCATS).
Shiga toxin inh: A qHTS for Small Molecule Inhibitors of Shiga Toxin | Vero cells, Shiga toxin protein synthesis inhibition reporter | inhibition, % at 38.7 µM | 290,000 compounds, 9.2% hits; in the data active = inhibition mostly above about 28%, no sharp cut-off; inactive = mostly below about 43%; also: 0% is about no effect
FBPA Giardia inh: qHTS Assay for Inhibitors of Fructose-1,6-bisphosphate Aldolase from Giardia Lamblia; Potency, µM (titrated, usually from 59.6 µM), inactives show top-dose activity, negative = inhibition, hits mostly inhibitors; purified Giardia FBPA; A8B2U2; 290,000 compounds, 0.71% hits; also: potency is read from the fitted curve at half-maximal effect; % is scaled to controls: 0 for no effect and ±100 for the full control effect; nearly all actives have a fitted effect of over 55% in size
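Giardia FBPA (40 nM reagent) was preincubated 10 min at RT with compound (up to 57.5 uM final), then substrate plus GAPDH/TPI/NAD/arsenate coupling system with diaphorase/resazurin was added; resorufin fluorescence (525/598 nm) was read after 20 min.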
CHX counter: Cycloheximide Counterscreen for Small Molecule Inhibitors of Shiga Toxin. 300,000 compounds, 12% hits. AID 2314, 2010. max response, %. cell reporter, cycloheximide protein synthesis inhibition counterscreen; in the data active = max response mostly above about 13%, no sharp cut-off; inactive = mostly below about 14%; also: read at 38.3 µM for the half of the compounds with a filed dose; 0% is about no effect
LmPK inhibitor: qHTS Assay for Inhibitors of Leishmania Mexicana Pyruvate Kinase (LmPK) | AID 1721, 2009 | purified LmPK, Kinase-Glo ATP luminescence, 1 h | Q27686 | 290,000 compounds, 0.37% hits | Potency, µM (titrated, usually from 57.5 µM), without a hit: at the highest dose activity change, negative = inhibition, hits mostly inhibitors; also: potency is read from the fitted curve at half-maximal effect; % is scaled to controls: 0 for no effect and ±100 for the full control effect
Target sequence (Q27686 whole entry, looked up): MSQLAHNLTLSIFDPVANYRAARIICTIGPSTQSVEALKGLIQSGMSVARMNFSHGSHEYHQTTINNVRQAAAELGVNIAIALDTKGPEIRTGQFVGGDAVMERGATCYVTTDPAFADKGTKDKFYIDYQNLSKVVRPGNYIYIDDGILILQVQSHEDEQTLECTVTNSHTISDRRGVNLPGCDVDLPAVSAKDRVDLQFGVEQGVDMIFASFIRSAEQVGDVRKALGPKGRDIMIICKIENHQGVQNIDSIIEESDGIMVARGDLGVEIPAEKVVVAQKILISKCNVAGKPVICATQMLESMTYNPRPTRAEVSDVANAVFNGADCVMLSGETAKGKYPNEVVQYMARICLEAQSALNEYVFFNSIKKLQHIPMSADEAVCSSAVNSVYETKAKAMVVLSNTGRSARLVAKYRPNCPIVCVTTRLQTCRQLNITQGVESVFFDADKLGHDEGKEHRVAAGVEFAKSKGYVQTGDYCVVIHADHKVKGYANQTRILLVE
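0.1 nM LmPK, 0.5 mM PEP, 0.1 mM ADP; 50 mM imidazole pH 7.2, 7 mM MgCl2, 50 mM KCl; 1 h RT. Kinase-Glo luminescence readout, normalized to no-enzyme (full inhibition) and uninhibited wells.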
TbPYK inhibitor: qHTS of Trypanosoma Brucei Inhibitors. pyruvate kinase (Trypanosoma brucei), Q57TT1. TbPYK enzyme, Kinase-Glo Plus ATP luminescence, 45 min. Potency, µM (doses to about 76.8 µM), for the others: at the top dose activity, negative = inhibition, most hits filed as inhibitors. 410,000 compounds, 0.12% hits. AID 624173, 2012; also: potency is read from the fitted curve at half-maximal effect; % is scaled to controls: 0 for no effect and ±100 for the full control effect; nearly all actives have a fitted effect of over 50% in size
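Quantitative HTS: titrated library compounds versus trypanosomal pyruvate kinase in TEA buffer (pH 7.2) containing KCl, MgCl2, BSA and Tween-20. Reactions were initiated with ADP, 130 uM final. Kinase-Glo Plus luminescence was read after 45 min at RT.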
Sm TGR block: qHTS Assay for the Inhibitors of Schistosoma Mansoni Peroxiredoxins. Schistosoma mansoni thioredoxin glutathione reductase (TGR), Q962Y6. purified TGR, DTNB reduction, TNB absorbance 405 nm. Potency, µM (top dose mostly 114 µM), inactives show at the highest dose activity change, negative = inhibition, actives largely listed as inhibitors. 360,000 compounds, 3% hits. AID 485364, 2010; also: potency is read from the fitted curve at half-maximal effect; % is scaled to controls: 0 for no effect and ±100 for the full control effect; nearly all actives have a fitted effect of over 60% in size
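First, TGR (20 nM dispensed) and NADPH were mixed with compound. Second, a 15 min room-temperature incubation followed. Third, further NADPH and then DTNB were added to start the reaction. Finally, TNB absorbance was monitored kinetically.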
* hit, by the source's call; ? = inconclusive; nt = not tested or not shown. Only a selection was taken, and hits are over-represented in it overall. Unless noted, calls follow the shape of the dose curve; as a rule, active = well fitted curve in the direction sought with a large enough effect; inconclusive = small, poorly fitted or top-dose-only effect, or another doubt; inactive = no such curve, though single readings can be large; an effect the other way counts as inactive or inconclusive.

SMILES | Shiga toxin inh | FBPA Giardia inh | CHX counter | LmPK inhibitor | TbPYK inhibitor | Sm TGR block
Cc1ccc2nsnc2c1S(=O)(=O)Nc1cccc2cccnc12 | -8 | -29% | 9 | nt | nt | nt
CCCCCn1c(=N)c(S(=O)(=O)c2ccc(C)cc2)cc2c(=O)n3cc(C)ccc3nc21 | nt | nt | nt | nt | -4% | 7%
CCCSc1nnc(NC(=O)Nc2ccc(F)cc2)s1 | 29 | 3% | 32* | -4% | 0% | 89µM*
CC(C)(C)NC(=O)C(=O)N/N=C/c1ccc(Br)cc1 | 13 | -2% | 15 | 1% | 5% | 3%
CCCn1c(N)c(C(=O)COC(=O)CNC(=O)c2ccccc2OCC)c(=O)[nH]c1=O | nt | nt | nt | nt | 7% | -3%
Cn1c(SCC(=O)c2ccccc2)nnc1-c1cccnc1 | 67* | 1% | 54* | -3% | 0% | 2%
COc1ccc(C(=O)NCCSCc2ccco2)cc1OC | 50 | 1% | 11 | 3% | 1% | 3%
c1ccc(SCc2nc3ccccc3s2)nc1 | 81* | -12% | 33* | -5% | -6% | -24%
COc1ccc(-n2ncc3c(NCCN4CCOCC4)ncnc32)cc1 | 47* | 0% | 34* | -15% | -5% | -12%
Oc1cccc(-c2nc3ccc4ccccc4c3c3c2CCC3)c1 | 127* | -10% | 59* | 7% | 1% | -20%
CNc1oc(/C=C/c2cc(OC)c(OC)c(OC)c2)nc1C#N | 6 | nt | -9 | nt | 2% | -2%
COC(=O)c1ccc(COc2ccc(C(C)(C)C)cc2)o1 | 145* | 4% | 90* | 6% | 1% | 0%
CNC1C(O)C(OC2C(N)CC(N)C(OC3OC(CN)=CCC3N)C2O)OCC1(C)O (stereo not drawn) | nt | nt | nt | nt | 7% | nt
O=C(Nc1nc(-c2cccs2)cs1)c1cccc(S(=O)(=O)N2CCCCC2)c1 | 17 | -10% | 18* | 1% | -30% | 2%
O=C1OC(c2ccccc2)=CC1=Cc1ccccc1O | nt | nt | nt | nt | 0% | nt
CC(C)CC(C(=O)NC(C)(C)C)N(Cc1cccs1)C(=O)c1snc(C(N)=O)c1N (stereo not drawn) | 47* | -5% | 49* | 8% | 2% | -8%
Nc1ccc(Nc2ccncc2)cc1 | nt | nt | nt | nt | -1% | nt
Cc1ccccc1NC(=O)Nc1ccc2c(c1)CCC2 | 104* | 1% | 28* | 2% | 7% | -22%
Nc1ncnc(Sc2ccccc2)c1[N+](=O)[O-] | -10 | 10% | -2 | -2% | -6% | 13µM*
OC1(c2ccccc2F)CCN(Cc2nnc(-c3ccccc3)o2)CC1 | 41 | 8% | 20* | -2% | 0% | 7%
CC(C)N1CC=C2C(C#N)=C(N)C(C#N)(C#N)C(c3ccccc3)C2C1 (stereo not drawn) | -10 | ? | -1 | -3% | -4% | ?
CC1(C)CC(=O)C(C=Nc2ccc(N)cc2)=C(O)C1 | 81* | -26% | 40* | -7% | 0% | -18%
COc1cccc(CNC(=O)Cn2nc(C)c3sc4ccccc4c3c2=O)c1OC | nt | nt | nt | nt | 3% | -2%
O=C1C(c2ccncc2)=C(O)c2ccccc21 | 12 | -4% | 26* | ? | -5% | -5%
COc1ccc(Nc2cc(C)c3c(O)cccc3n2)cc1 | 57 | ? | 32* | -14% | -20% | 3%
SMILES | Shiga toxin inh | FBPA Giardia inh | CHX counter | LmPK inhibitor | TbPYK inhibitor | Sm TGR block
COC(=O)c1cccc(CN2C(=O)SC(Nc3ccccc3C)C2=O)c1 (stereo not drawn) | nt | nt | nt | nt | -12% | 4%
CN(/N=C/c1ccc([N+](=O)[O-])o1)c1ccccc1 | 42 | -1% | 33* | -11% | -4% | -26%
COc1ccc(OC)c(Nc2nc3ccccc3n3c(C)nnc23)c1 | nt | nt | nt | nt | -1% | 8%
CCCc1cc(Nc2c(C)n(C)n(-c3ccccc3)c2=O)n2c(nc3ccccc32)c1C#N | -6 | -29% | 3 | 1% | 4% | 14µM*
COc1ccc(NC(=O)/C=C/c2ccco2)cn1 | 90* | -27% | 36* | -2% | -1% | 8.9µM*
CCOc1cc(/C=N/NC(=O)c2ccccn2)ccc1OC(=O)c1cccs1 | 43* | -1% | 28* | 0% | -6% | -1%
Cc1cc(C)c(NC(=S)N(CCN(C)C)Cc2cccs2)c(C)c1 | -9 | 6% | 5 | -3% | 11% | -3%
Cc1ccc(CC(=O)NNC(=O)c2ccncc2)cc1C | nt | nt | nt | nt | ? | 0%
CC1(C(=O)Nc2cccc(C(F)(F)F)c2)Cc2ccccc2C(=O)O1 (stereo not drawn) | nt | nt | nt | nt | 1% | 5%
CN(C)c1ccc(/C=C(\C#N)c2ccccn2)cc1 | -15 | -17% | -5 | 10µM* | ? | -13%
N#C/C(=C(/O)c1ccc(-c2cccc([N+](=O)[O-])c2)o1)c1nc2ccccc2s1 | 53* | -1% | 21 | -15% | 1% | -31%
CN1C(=O)Cc2cc(S(=O)(=O)CCC(=O)Nc3ccccc3)ccc21 | nt | nt | nt | nt | -2% | 1%
c1ccc(-c2nnc(CN3CCCc4ccccc43)o2)cc1 | 19 | -26% | 16* | 0% | 0% | 40µM*
CCn1nc(C)c2c(-c3ccccc3)cc(=O)n(C(C)C(=O)NCc3cccc(OC)c3)c21 (stereo not drawn) | nt | nt | nt | nt | -1% | 0%
COc1ccc(-c2noc(CSCC(=O)Nc3cccc(C(F)(F)F)c3)n2)cc1OC | nt | nt | nt | nt | 0% | -1%
CC(C)c1ccc(NC(=O)COc2ccc(C3SCCS3)cc2)cc1 | 18 | -2% | -4 | 8% | -3% | 7%
COc1ccccc1OCc1ccc(C(=O)OCC2CCCO2)o1 (stereo not drawn) | 23 | 4% | 41* | -4% | -4% | ?
Cc1cc(C)c(S(=O)(=O)c2cccc(C(F)(F)F)c2)c(=O)[nH]1 | 3 | 7% | -3 | -2% | -4% | 3%
NC(=O)C1CC(=O)N(c2ccc(OCc3ccccc3Cl)cc2)C1 (stereo not drawn) | 25* | -3% | 23* | 6% | -8% | 14%
C/C(=N\NC(=O)Nc1ccccc1)c1ccc2ccccc2c1 | -13 | -1% | 2 | 5% | -2% | 2%
Cc1nc(N2CCOCC2)c2nc(-c3ccccc3)n(CCN3CCOCC3)c2n1 | nt | 1% | nt | nt | nt | nt
